Screening data: PubChem BioAssay, DiRusso Lab, Biochemistry Department, University of Nebraska
Chlamy TAG: algal TAG accumulation induction. Chlamydomonas reinhardtii TAG, Nile Red fluorescence, 72 h. calls only at 10 µM (by protocol). 0.84% of 44,000 active. AID 1159537; call rule not given here;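 note: hits raise Nile Red signal meaning more stored TAG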
* marks the source's active call; other numbers are inactive results. Only a selection was taken, and hits are over-represented in it overall.

Cc1ccccc1N1CCN(Cc2ccc(Br)cc2)CC1 was read as Chlamy TAG inactive.
O=C(CN1CCOCC1)c1ccc2c(c1)OCCO2 was read as Chlamy TAG inactive.
For COc1ccccc1N1CCN(Cc2ccc(C(C)C)cc2)CC1 the results were Chlamy TAG inactive.
Screening CCN1CCC(O)(c2ccc(F)cc2)C(C(=O)c2ccc(F)cc2)C1 (stereo not drawn) returned Chlamy TAG inactive.
For COc1ccc(CNCCc2ccccc2OC)c(OC)c1 the results were Chlamy TAG inactive.
For O=[N+]([O-])c1ccc(CN2CCN(Cc3ccccc3F)CC2)cc1 the results were Chlamy TAG active.
COc1ccccc1N1CCN(Cc2ccc(N(C)C)cc2)CC1 was read as Chlamy TAG inactive.
CCOc1ccc(CN2CCN(c3ccccc3C)CC2)cc1 was read as Chlamy TAG active.
Cc1ccc(-c2nc3ccccc3c(=O)n2-c2ccc(F)cc2)cc1 was read as Chlamy TAG inactive.
`CCOc1ccccc1N1CCN(Cc2ccc(F)c(Br)c2)CC1` gave Chlamy TAG inactive.
Screening Cc1ccccc1N1CCN(Cc2ccccc2)CC1 returned Chlamy TAG inactive.
CC(C)c1ccc(CN2CCN(c3ccccc3)CC2)cc1 was read as Chlamy TAG inactive.
`Cc1ccccc1CN1CCN(Cc2ccc3c(c2)OCO3)CC1` gave Chlamy TAG inactive.
`CN1CCN(Cc2cccc([N+](=O)[O-])c2)CC1` gave Chlamy TAG inactive.
Screening Oc1ccc(Cl)cc1CN1CCN(Cc2ccccc2)CC1 returned Chlamy TAG active.
COc1ccc(CCNCc2ccc([N+](=O)[O-])cc2)cc1OC was read as Chlamy TAG inactive.
Cc1cccc(N2CCN(Cc3cccc([N+](=O)[O-])c3)CC2)c1C was read as Chlamy TAG inactive.
Screening Cc1ccc(N2CCN(Cc3c(F)cccc3Cl)CC2)cc1 returned Chlamy TAG inactive.
`CN1CCC(N2CCOCC2)CC1` gave Chlamy TAG inactive.
`COc1cccc(CN2CCN(Cc3ccccc3)CC2)c1` gave Chlamy TAG inactive.
For Nc1ccc(Cl)cc1C(=O)c1ccccc1 the results were Chlamy TAG inactive.
`COc1cc(CN2CCN(Cc3ccccc3)CC2)cc(OC)c1` gave Chlamy TAG active.
Screening c1ccc2c(CCNC3C4CC5CC(C4)CC3C5)c[nH]c2c1 (stereo not drawn) returned Chlamy TAG inactive.
`CC(C)c1ccc(CN2CCN(CCO)CC2)cc1` gave Chlamy TAG active.
Screening O=[N+]([O-])/C=C/c1ccc(OCc2ccc(F)cc2)cc1 returned Chlamy TAG inactive.
CCc1nc2ccc(Br)cc2c(=O)n1-c1ccc(Cl)cc1 was read as Chlamy TAG inactive.
For CN1CCN(Cc2ccc([N+](=O)[O-])cc2)CC1 the results were Chlamy TAG inactive.
`Cc1nc2ccccc2c(=O)n1-c1cc(Cl)ccc1Cl` gave Chlamy TAG inactive.
Screening CCOc1cc(/C=C/[N+](=O)[O-])ccc1O returned Chlamy TAG inactive.
Screening Fc1ccc(CN2CCN(c3cccc(Cl)c3)CC2)c(F)c1 returned Chlamy TAG inactive.
`COc1ccc(CN2CCN(c3cccc(Cl)c3)CC2)cc1O` gave Chlamy TAG inactive.
CC(=O)c1ccc(N2CCN(Cc3ccc(O)cc3)CC2)cc1 was read as Chlamy TAG inactive.
`Fc1ccc(CN2CCN(c3cccc(Cl)c3)CC2)cc1` gave Chlamy TAG active.
Cc1ccc(-n2c(C)nc3ccc(I)cc3c2=O)cc1 was read as Chlamy TAG inactive.
Screening CCCCSc1nc2ccccc2c(=O)n1-c1ccc(OC)cc1 returned Chlamy TAG inactive.
CCCc1nc2ccccc2c(=O)n1-c1ccccc1Cl was read as Chlamy TAG inactive.
Screening Oc1ccc(CN2CCN(c3ccccc3)CC2)cc1 returned Chlamy TAG active.
`COc1ccccc1N1CCN(Cc2ccc(C)cc2)CC1` gave Chlamy TAG active.
Screening CSc1ccc(CNCCc2ccc3c(c2)OCO3)cc1 returned Chlamy TAG inactive.
C=CCOc1ccccc1CN1CCN(CC)CC1 was read as Chlamy TAG inactive.
Oc1cccc(C(O)CNC23CC4CC(CC(C4)C2)C3)c1 (stereo not drawn) was read as Chlamy TAG inactive.
For O=[N+]([O-])c1ccc(N2CCN(Cc3cccc(F)c3)CC2)cc1 the results were Chlamy TAG inactive.
Brc1ccc(CN2CCN(c3ccccc3)CC2)cc1 was read as Chlamy TAG active.
`CCOc1ccccc1CN1CCN(c2ccccc2OC)CC1` gave Chlamy TAG inactive.
For COc1ccc(N2CCN(Cc3ccc(Cl)cc3)CC2)cc1 the results were Chlamy TAG active.
For Oc1ccc(CN2CCN(c3cccc(Cl)c3)CC2)cc1 the results were Chlamy TAG active.
For COc1ccc(CCNC2CC3CCC2C3)cc1 (stereo not drawn) the results were Chlamy TAG inactive.
For Cc1ccc(CN2CCN(C)CC2)cc1 the results were Chlamy TAG inactive.
`CC1(C)[C@H]2CC=C(CN3CCOCC3)[C@@H]1C2` gave Chlamy TAG inactive.
`COc1ccccc1N1CCN(Cc2ccc(O)cc2)CC1` gave Chlamy TAG active.
OCCN1CCN(Cc2ccc(F)c(F)c2)CC1 was read as Chlamy TAG inactive.
Oc1cccc(CN2CCN(c3ccccc3Cl)CC2)c1 was read as Chlamy TAG inactive.
`CN=C1CN=C(c2ccccc2)c2cc(Cl)ccc2N1` gave Chlamy TAG inactive.
Screening CCOc1ccccc1CN1CCN(c2ccccc2C)CC1 returned Chlamy TAG inactive.
`COc1ccccc1N1CCN(C(=O)C(O)(c2ccccc2)c2ccccc2)CC1` gave Chlamy TAG inactive.
For COc1ccc(CN2CCN(c3ccc(Cl)cc3)CC2)cc1OC the results were Chlamy TAG inactive.
`CC(CCc1ccc(O)cc1)NCCc1ccccc1` (stereo not drawn) gave Chlamy TAG inactive.
For O=C(COc1ccccc1)N1CCN(Cc2ccc([N+](=O)[O-])cc2)CC1 the results were Chlamy TAG inactive.
`COc1cccc(CCNCc2cccc(C)c2)c1` gave Chlamy TAG inactive.
Screening Fc1ccc(N2CCN(CCc3ccccc3)CC2)cc1 returned Chlamy TAG active.
For CC12CCC(O)C[C@@H]1CCC1C2CCC2(C)C1CC[C@]2(C)O (stereo partly drawn) the results were Chlamy TAG inactive.
`Cc1ccccc1N1CCN(Cc2ccc(F)cc2)CC1` gave Chlamy TAG active.
COc1ccc(CN2CCN(c3ccccc3OC)CC2)cc1O was read as Chlamy TAG inactive.
Screening Cc1ccc(CN2CCN(CCO)CC2)cc1 returned Chlamy TAG active.
COc1ccc(N2CCNCC2)c([N+](=O)[O-])c1 was read as Chlamy TAG inactive.
Screening COc1ccc(CCN(C)Cc2ccc([N+](=O)[O-])o2)cc1OC returned Chlamy TAG inactive.
CCCSc1nc2ccccc2c(=O)n1-c1ccc(C)cc1 was read as Chlamy TAG inactive.
Screening COc1cc(CN2CCN(c3cccc(Cl)c3)CC2)cc(Br)c1O returned Chlamy TAG inactive.
`COc1ccccc1N1CCN(Cc2ccccc2)CC1` gave Chlamy TAG inactive.
Screening COc1ccc(O)c(CN2CCN(Cc3ccc(Cl)cc3)CC2)c1 returned Chlamy TAG inactive.
COc1ccccc1N1CCN(Cc2ccc(Cl)c(Cl)c2)CC1 was read as Chlamy TAG inactive.
For C/C=C(\C)CN(C)CCc1ccccn1 the results were Chlamy TAG inactive.
Oc1ccc(Br)cc1CN1CCN(Cc2ccccc2)CC1 was read as Chlamy TAG inactive.
Clc1ccc(N2CCN(Cc3ccc4c(c3)OCO4)CC2)cc1 was read as Chlamy TAG active.
